GLP-1R inv ag: qHTS of GLP-1 Receptor Inverse Agonists (Inhibition Mode); Potency, µM (titrated, usually from 38.3 µM), most hits filed as inhibitors; HEK293 GLP-1R CRE-luciferase, luminescence, 24 h; GLP-1R form is constitutively active; Glucagon-like peptide 1 receptor (Homo sapiens), P43220; AID 624417, 2012; actives 1.6% (n = 410,000); further: nearly all actives have a fitted effect of over 55% in size
Target sequence (P43220 whole entry, looked up): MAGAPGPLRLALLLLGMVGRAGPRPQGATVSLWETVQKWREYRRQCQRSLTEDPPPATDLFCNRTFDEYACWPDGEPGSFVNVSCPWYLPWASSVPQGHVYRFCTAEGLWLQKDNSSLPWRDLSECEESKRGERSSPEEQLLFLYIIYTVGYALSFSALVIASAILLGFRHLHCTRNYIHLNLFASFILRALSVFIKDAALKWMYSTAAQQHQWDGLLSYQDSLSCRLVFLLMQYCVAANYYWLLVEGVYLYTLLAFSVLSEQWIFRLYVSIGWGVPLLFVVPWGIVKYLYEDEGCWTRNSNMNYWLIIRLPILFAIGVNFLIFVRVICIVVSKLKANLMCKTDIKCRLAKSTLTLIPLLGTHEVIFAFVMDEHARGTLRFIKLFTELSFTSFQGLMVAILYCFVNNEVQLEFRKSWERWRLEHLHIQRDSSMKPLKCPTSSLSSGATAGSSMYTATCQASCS
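HEK293 cells stably co-expressing constitutively active GLP-1R and a cAMP-responsive luciferase reporter were seeded in DMEM with 10% Nu serum, given compounds after 12 h, and incubated 24 h at 37 deg C. Luminescence was then read.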
GLP1R cytotox: qHTS of GLP-1 Receptor Inverse Agonists: Cytotox Screen | HEK293 cAMP-luciferase reporter cells, luminescence, 24 h | Potency, µM (top dose mostly 38.3 µM), actives largely listed as inhibitors | actives 0.13% (n = 410,000);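 further: loss of luciferase light is scored as toxicity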
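Here, cytotoxicity is scored as loss of luminescence. The MLSMR collection was tested on cells seeded in medium containing 10% Nu serum, with a 24 hr compound exposure preceded by 12 hours of culture.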
ClpP mod: qHTS Assay for Activators of ClpP; ATP-dependent Clp protease proteolytic subunit (Bacillus subtilis (strain 168)), P80244; purified B. subtilis ClpP, FRET peptide cleavage, 20 min; Potency, µM (series often up to 57.5 µM); actives 1.9% (n = 340,000); active means well fitted falling curve with a large enough effect; inconclusive means small, poorly fitted or top-dose-only effect; inactive means no such curve, though single readings can be large or run the other way; further: the source files actives as falling curves though it sought activators and does not explain the sign; nearly all actives have a fitted effect of over 65% in size
Target sequence (P80244 whole entry, looked up): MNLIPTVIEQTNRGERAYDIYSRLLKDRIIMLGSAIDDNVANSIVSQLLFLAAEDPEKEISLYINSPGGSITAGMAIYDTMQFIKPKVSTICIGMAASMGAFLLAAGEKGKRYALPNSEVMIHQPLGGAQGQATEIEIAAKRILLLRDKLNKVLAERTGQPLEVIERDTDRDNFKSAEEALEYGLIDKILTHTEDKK
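Buffer: 100 mM Tris/HCl pH8, 100 mM KCl, 0.05% low protease BSA, 2.5% glycerol, 0.01% Tween-20. ClpP 10 microg/mL final; 20 min RT; delta FRET normalized to ADEP and DMSO controls.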
p53 reactivation: qHTS assay for re-activators of p53 using a Luc reporter. Potency, µM (top dose mostly 92.2 µM), actives largely listed as activators. H1299 p53-A138V BP100-luciferase reporter, luminescence, 24 h. actives 0.063% (n = 320,000). AID 504706, 2011; further: nearly all actives have a fitted effect of over 45% in size
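p53-null H1299 cells stably carrying temperature-sensitive p53-A138V and a BP100-luciferase reporter were pinned with compounds (4-point, 1:5 series) and held 24 hrs at 37 deg C. Luminescence was read 10 min after detection reagent.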
GLP1R ag: qHTS of GLP-1 Receptor Agonists | HEK293 GLP-1R CRE-luciferase, luminescence, 4-6 h; cells express a hypersensitive GLP-1R form | Potency, µM (titrated, usually from 45.6 µM), usual class: activators | actives 0.007% (n = 380,000)
LDHA block: qHTS assay for inhibitors of human lactate dehydrogenase; L-lactate dehydrogenase A chain (Homo sapiens), P00338; activity change, % (values are at about 110 or 230 µM); actives 0.15% (n = 480,000); purified LDHA, NADH/diaphorase-resazurin fluorescence; hits give low values; in the data active means activity change below about -30%; inconclusive means mostly about -25% to -30%
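Human LDH5 at 2 nM final in Tris HCl pH 7.4 with 0.06 mM NADH and 0.2 mM pyruvate, reacted 5 minutes at room temperature. Remaining NADH coupled via diaphorase/resazurin; resorufin fluorescence read at 0 and 20 minutes, normalized to enzyme-free and DMSO wells.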
Numbers stand for hits; i = inactive; ? = inconclusive; nt = no result shown; ! = a repeat was not active; [ ] = another dose, or the depositor's remark. A selection: hits, their analogues and other compounds. The true share with any hit is near 2.9%. Unless noted, the call rests on the fitted dose curve; in most records, active means well fitted curve in the direction sought with a large enough effect; inconclusive means small, poorly fitted or top-dose-only effect, or another doubt; inactive means no such curve, though single readings can be large; an effect the other way counts as inactive or inconclusive.

SMILES	GLP-1R inv ag	GLP1R cytotox	ClpP mod	p53 reactivation	GLP1R ag	LDHA block
CCOc1ccc(C(=O)N2CCCC(c3nc(-c4ccc(C)o4)no3)C2)cc1 (centres undefined)	11µM	i	nt	i	i	i
CCc1ccc(C2=CC(c3cc(Br)ccc3F)n3ncnc3N2)cc1 (centres undefined)	i	i	32µM	i	i	i
CC1(C(=O)NCc2ccc(C(F)(F)F)cc2)CCN1Cc1ccccc1OC(F)F (centres undefined)	?	i	i	nt	i	i
COc1cccc(Nc2nnc(SCC3CCCCO3)s2)c1 (centres undefined)	?	i	i	i	i	i
CC(Oc1ccccc1F)C(=O)Nc1cccc2cccnc12 (centres undefined)	nt	nt	nt	nt	nt	i
Cc1ccc(CC(=O)NC2CCN(C)CC2)cc1	i	i	nt	i	i	i
Cc1c(C)n(Cc2ccccc2)c2ccc(C(=O)NCC(C)c3ccccc3)cc12 (centres undefined)	?	i	20µM	nt	nt	i
COc1cccc(CN(C)C(=O)C2CC(=O)N(c3ccc4c(c3)OCCO4)C2)c1 (centres undefined)	i	i	14µM	i	i	i
Cc1ccc(N2C(=O)C(CN3CCCCC3)C2c2ccccc2)cc1 (centres undefined)	?	i	16µM	i	i	i
Clc1ccc2nc(C3CCN(Cc4nnnn4C4CCCCC4)CC3)[nH]c2c1	?	i	i	i	i	i
COc1ccc(-c2cc(NCCc3ccncc3)n3ncnc3n2)cc1	i	i	31.6µM	i	i	i
O=C(O)c1cccc(-n2cccc2/C=C2/NC(=O)N(c3cccc(Cl)c3)C2=O)c1	i	i	nt	i	i	-30!
Cc1cccc(-n2ncc3c(NCc4ccccn4)ncnc32)c1	i	i	?	?	i	i
CC(c1ccccc1)c1nnc(NC(=O)c2ccc3c(c2)OCO3)s1 (centres undefined)	i	i	?	i	i	i
CCOc1ccc(CN2CCN(Cc3cccc4c3OCO4)CC2CCO)cc1 (centres undefined)	?	i	nt	i	i	i
Oc1ccc(/C=N/Nc2cc(N3CCOCC3)nc(N3CCOCC3)n2)cc1O	i	i	i	i	i	i
CCN(CC)CCCN(Cc1cc2cc3c(cc2[nH]c1=O)OCCO3)C(=O)Nc1ccccc1	i	i	20µM	i	i	i
Cc1ccc2cc(CN(c3ccccc3)S(=O)(=O)c3ccccc3)c(=O)[nH]c2c1	i	i	nt	i	i	i
COc1ccc(S(=O)(=O)N2CCCCCC2)cc1C(=O)Nc1cccc(C)n1	i	i	i	i	i	i
COc1ccc(C(=O)N2CCN(c3nc(C4CC4)nc4sc(C)c(C)c34)CC2)cc1	?	i	nt	i	i	i
Cc1ccc(NC(=O)/C=C/c2ccco2)cc1S(=O)(=O)N1CCCCCC1	10µM	i	i	nt	i	i
COc1ccc(C(=O)N/N=C/c2ccc(OC)c(CN3CCCc4ccccc43)c2)cc1	10µM	i	i	i	i	i
CCC(NC(=O)c1ccc(C)s1)c1ccccc1 (centres undefined)	nt	nt	nt	nt	nt	i
COc1ccc(-c2ocnc2C(=O)Nc2cc(C)ccc2C)cc1	nt	nt	nt	nt	nt	i
C=CCN1C(=O)C(Cc2ccc(C)cc2)S/C1=N/N=C/c1ccco1 (centres undefined)	?	i	i	i	i	i
SMILES	GLP-1R inv ag	GLP1R cytotox	ClpP mod	p53 reactivation	GLP1R ag	LDHA block
Cc1ccc(C)c(SCc2noc(C(=O)NC(C)C)c2C(=O)O)c1	?	i	i	i	i	i
Cc1onc(-c2ccc(Cl)cc2Cl)c1-c1csc(COc2ccccc2)n1	2.8µM	i	nt	i	i	i
CCOC(=O)/C(C#N)=C/c1c(N2CCN(c3ccc(OC)cc3)CC2)nc2c(C)cccn2c1=O	i	i	31.6µM	i	i	i
Cc1cc2nn(-c3ccc(F)cc3)nc2cc1NC(=O)c1ccc(OC(C)C)cc1	i	i	i	nt	i	i
O=C(NNc1cccc(Cl)c1)c1cccnc1Cl	1.26µM	i	i	i	i	i
O=C(N1CCN(c2ccc(F)cc2)CC1)C12CC3CC(CC(C3)C1)C2	?	i	i	i	i	i
COCC(=O)N1C[C@H]2CON(C)[C@H]2C[C@H]1c1cccc(-c2ccccc2OC)c1	i	i	i	nt	i	-30.6
CC12CCC(=O)N1C(C(=O)Nc1cccc(S(=O)(=O)N3CCCCCC3)c1)CS2 (centres undefined)	i	i	28µM	i	i	i
O=C(Cn1c(-c2cccs2)cc2cc(F)ccc21)N1CCN(c2cccc(Cl)c2)CC1	?	i	28µM	nt	nt	i
COc1ccccc1NS(=O)(=O)c1ccc(C(=O)NCC(c2ccco2)N(C)C)cc1 (centres undefined)	?	i	i	i	i	i
COc1cccc(CCNC(=O)c2ccc(Cn3c(SCc4ccccc4)nc4cccnc43)cc2)c1	i	i	25.1µM	nt	nt	i
c1ccc(C(c2nnnn2C2CCCCC2)N2CCc3ccccc3C2)nc1 (centres undefined)	i	i	2.51µM	i	i	i
CCOc1ccc(CNC(=O)C2CCN(Cc3cc4ccccc4n3Cc3ccccc3C)CC2)cc1	7.1µM	i	i	nt	nt	i
O=[N+]([O-])c1ccc2nonc2c1Nc1cccc(F)c1	i	i	i	i	?	i
COc1cccc(NC(=S)N2CCN(C(c3ccccc3)c3ccccc3)CC2)c1	10µM	i	i	i	i	i
COc1ccccc1NC(=O)C1=C(C)Nc2c(C(=O)Nc3ccc(F)cc3)cnn2C1c1ccc(Cl)cc1 (centres undefined)	?	?	28µM	nt	nt	i
CCOc1ccc(NC(=O)CC2C(=O)N(c3ccccc3)C(=O)N2Cc2ccco2)cc1 (centres undefined)	i[7.66 µM]	i[7.66 µM]	25µM	i	i	i
CC(=O)Nc1csc2ccccc12	i	i	i	i	i	i
CC(C)(C)c1ccc(C(=O)NC(=O)COC(=O)c2ccc(Br)o2)cc1	i	i	32µM	i	i	i
CCc1nc(SCC(=O)NCC2CCCO2)c2c(=O)n(C)c(=O)n(C)c2n1 (centres undefined)	i	i	i	i	i	i
CCOc1ccc(C(=O)CCC(=O)Nc2ccc(C)c(S(=O)(=O)N3CCCCC3)c2)cc1	?	i	i	i	i	i
O=c1cc(-c2ccc(F)cc2)oc2ccccc12	i	i	i	nt	i	i
COc1ccc(C2=NC3(CCCCCC3)N(CC(=O)Nc3ccc(C)c(C)c3)C2=O)cc1	i	i	i	nt	nt	i
N#Cc1c(-c2cccc(Cl)c2)[nH]c(=S)[nH]c1=O	i	i	nt	i	i	i

Source: PubChem BioAssay
